Where “and” joins values, the source holds several entries; their conditions need not be identical. Equal values may be shown once. The whole screen tested about 5,500 compounds, of which about 2,000 (36%) were called active. Not shown: some 18% with an inconclusive outcome. Cut-off read from the data, not from the text of the source: active = normalized growth mostly below about 0.91 (no sharp cut-off); inconclusive = no clear call, values can overlap the other calls; inactive = mostly above about 0.92. This is one part of the list. Where a structure was tested more than once in an assay, its records may differ in their call.
Experiment: chemical genetic growth profiling, strain panel (AID 1159580);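 note: tested at 20 µM; growth read once vehicle control cultures reached saturation at 30 °C; 1 = growth at the plate median or of vehicle wells; lower values mean less growth of the strain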
Settings: S. cerevisiae deletion strains, growth OD

## CN1CCN(CCCN2c3ccccc3Sc3ccc(Cl)cc32)CC1
Locus YAL013W, strain DEP1, stronger effect = lower value
  normalized growth: 0.216 (active) and 1.03 (inactive)
Locus YAL021C, strain ccr4, stronger effect = lower value
  normalized growth: 0.706 (active)
Locus YAL026C, strain drs2, stronger effect = lower value
  normalized growth: 0.0669 (active)
Locus YAL030W, strain snc1, stronger effect = lower value
  normalized growth: 0.922 (active)
Locus YAL040C, strain CLN3, stronger effect = lower value
  normalized growth: 0.97 (inactive)
Locus YBL061C, strain skt5, stronger effect = lower value
  normalized growth: 0.888 (active)
Locus YBR009C, strain hhf1, stronger effect = lower value
  normalized growth: 0.8 (active)
Locus YBR021W, strain FUR4, stronger effect = lower value
  normalized growth: 0.413 (active)
Locus YBR023C, strain chs3, stronger effect = lower value
  normalized growth: 0.868 (active)
Locus YBR171W, strain sec66, stronger effect = lower value
  normalized growth: 0.987 (inactive)
Locus YBR229C, strain ROT2, stronger effect = lower value
  normalized growth: 1 (inactive)
Locus YBR231C, strain swc5, stronger effect = lower value
  normalized growth: 0.663 (active)
Locus YCL011C, strain gbp2, stronger effect = lower value
  normalized growth: 0.772 (active)
Locus YCL016C, strain dcc1, stronger effect = lower value
  normalized growth: 0.938 (inactive)
Locus YCL029C, strain bik1, stronger effect = lower value
  normalized growth: 1.03 (inactive)
Locus YCL061C, strain MRC1 (second series), stronger effect = lower value
  normalized growth: 0.997 (inactive)
Locus YCL069W, strain vba3, stronger effect = lower value
  normalized growth: 0.966 (inactive)
Locus YCR088W, strain abp1, stronger effect = lower value
  normalized growth: 0.831 (active)
Locus YDL005C, strain med2, stronger effect = lower value
  normalized growth: 1 (inactive)
Locus YDL035C, strain GPR1, stronger effect = lower value
  normalized growth: 0.214 (active)
Locus YDL040C, strain nat1, stronger effect = lower value
  normalized growth: 0.964 (inactive)
Locus YDL074C, strain BRE1, stronger effect = lower value
  normalized growth: 0.296 (active)
Locus YDL101C, strain DUN1, stronger effect = lower value
  normalized growth: 0.965 (inactive)
Locus YDL134C, strain PPH21, stronger effect = lower value
  normalized growth: 0.982 (inactive)
Locus YDL185W, strain tfp1, stronger effect = lower value
  normalized growth: 0.964 (inactive)
Locus YDL192W, strain arf1, stronger effect = lower value
  normalized growth: 0.0937 (active)
Locus YDR001C, strain nth1, stronger effect = lower value
  normalized growth: 0.993 (inactive)
Locus YDR069C, strain doa4, stronger effect = lower value
  normalized growth: 0.804 (active)
Locus YDR101C, strain arx1, stronger effect = lower value
  normalized growth: 0.929 (inactive)
Locus YDR137W, strain rgp1, stronger effect = lower value
  normalized growth: 1.26 [resistant] (active)
Locus YDR150W, strain NUM1, stronger effect = lower value
  normalized growth: 0.563 (active)
Locus YDR159W, strain sac3, stronger effect = lower value
  normalized growth: 0.974 (inactive)
Locus YDR162C, strain NBP2, stronger effect = lower value
  normalized growth: 0.0524 (active)
Locus YDR195W, strain ref2
  normalized growth: 1.15 [resistant] (active)
Locus YDR297W, strain sur2, stronger effect = lower value
  normalized growth: 0.968 (inactive)
Locus YDR318W, strain mcm21, stronger effect = lower value
  normalized growth: 0.91 (active)
Locus YDR334W, strain swr1, stronger effect = lower value
  normalized growth: 0.94 (inactive)
Locus YDR335W, strain msn5, stronger effect = lower value
  normalized growth: 0.96 (inactive)
Locus YDR363W, strain ESC2, stronger effect = lower value
  normalized growth: 0.891 (inactive)
Locus YDR388W, stronger effect = lower value
  normalized growth: 0.805 (active)
Locus YDR392W, strain spt3, stronger effect = lower value
  normalized growth: 0.954 (inactive)
Locus YDR502C, strain sam2, stronger effect = lower value
  normalized growth: 0.39 (active)
Locus YEL003W, strain gim4, stronger effect = lower value
  normalized growth: 0.832 (active)
Locus YEL037C, strain rad23, stronger effect = lower value
  normalized growth: 0.963 (inactive)
Locus YEL061C, strain CIN8 (second series), stronger effect = lower value
  normalized growth: 0.986 (inactive)
Locus YEL061C, strain CIN8, stronger effect = lower value
  normalized growth: 0.664 (active)
Locus YER002W, strain NOP16, stronger effect = lower value
  normalized growth: 1 (inactive)
Locus YER015W, strain faa2, stronger effect = lower value
  normalized growth: 0.556 (active)
Locus YER016W, strain bim1, stronger effect = lower value
  normalized growth: 0.972 (inactive)
Locus YER110C, stronger effect = lower value
  normalized growth: 1.02 (inactive)
Locus YER111C, strain swi4, stronger effect = lower value
  normalized growth: 0.993 (inactive)
Locus YER155C, strain BEM2 (second series), stronger effect = lower value
  normalized growth: 0.861 (active)
Locus YER155C, strain BEM2, stronger effect = lower value
  normalized growth: 1.04 (inactive)
Locus YER167W, strain BCK2, stronger effect = lower value
  normalized growth: 0.858 (active)
Locus YFR010W, strain ubp6, stronger effect = lower value
  normalized growth: 0.734 (active)
Locus YGL078C, strain dbp3, stronger effect = lower value
  normalized growth: 0.966 (inactive)
Locus YGL086W, strain mad1, stronger effect = lower value
  normalized growth: 0.61 (active)
Locus YGL167C, strain pmr1, stronger effect = lower value
  normalized growth: 0.947 (inactive)
Locus YGL173C, strain kem1, stronger effect = lower value
  normalized growth: 0.874 (active)
Locus YGL227W, strain vid30, stronger effect = lower value
  normalized growth: 0.997 (inactive)
Locus YGL240W, strain doc1, stronger effect = lower value
  normalized growth: 1.01 (inactive)
Locus YGL248W, strain PDE1, stronger effect = lower value
  normalized growth: 0.99 (inactive)
Locus YGL253W, strain hxk2, stronger effect = lower value
  normalized growth: 0.927 (inactive)
Locus YGR078C, strain PAC10, stronger effect = lower value
  normalized growth: 0.594 (active)
Locus YGR135W, strain pre9, stronger effect = lower value
  normalized growth: 0.544 (active)
Locus YGR229C, strain SMI1, stronger effect = lower value
  normalized growth: 0.065 (active) and 1.02 (inactive)
Locus YGR252W, strain gcn5, stronger effect = lower value
  normalized growth: 0.309 (active)
Locus YHR013C, strain ard1, stronger effect = lower value
  normalized growth: 0.872 (inactive)
Locus YHR027C, strain rpn1, stronger effect = lower value
  normalized growth: 0.594 (active)
Locus YHR030C, strain SLT2, stronger effect = lower value
  normalized growth: 0.465 (active) and 1.02 (inactive)
Locus YHR079C, strain IRE1 (second series), stronger effect = lower value
  normalized growth: 0.969 (inactive)
Locus YHR079C, strain IRE1, stronger effect = lower value
  normalized growth: 1 (inactive)
Locus YHR094C, strain hxt1, stronger effect = lower value
  normalized growth: 1 (inactive)
Locus YHR129C, strain ARP1, stronger effect = lower value
  normalized growth: 0.932 (inactive)
Locus YHR142W, strain chs7, stronger effect = lower value
  normalized growth: 0.854 (active)
Locus YHR200W, strain rpn10, stronger effect = lower value
  normalized growth: 0.869 (active)
Locus YIL066C, strain RNR3, stronger effect = lower value
  normalized growth: 0.793 (active)
Locus YIL073C, strain SPO22, stronger effect = lower value
  normalized growth: 0.854 (inactive)
Locus YIL125W, strain kgd1, stronger effect = lower value
  normalized growth: 0.958 (inactive)
Locus YIR030C, strain dcg1, stronger effect = lower value
  normalized growth: 1 (inactive)
Locus YJL092W, strain hpr5, stronger effect = lower value
  normalized growth: 0.942 (inactive)
Locus YJL095W, strain BCK1 (second series), stronger effect = lower value
  normalized growth: 0.919 (active)
Locus YJL095W, strain BCK1, stronger effect = lower value
  normalized growth: 0.494 (active) and 1.04 (inactive)
Locus YJL115W, strain asf1, stronger effect = lower value
  normalized growth: 0.99 (inactive)
Locus YJL129C, strain trk1, stronger effect = lower value
  normalized growth: 0.83 (active)
Locus YJL134W, strain LCB3, stronger effect = lower value
  normalized growth: 0.991 (inactive)
Locus YJL154C, strain vps35, stronger effect = lower value
  normalized growth: 0.982 (inactive)
Locus YJL164C, strain tpk1, stronger effect = lower value
  normalized growth: 0.878 (active)
Locus YJL166W, strain qcr8, stronger effect = lower value
  normalized growth: 0.809 (active)
Locus YJL168C, strain set2, stronger effect = lower value
  normalized growth: 1.01 (inactive)
Locus YJL187C, strain SWE1 (second series), stronger effect = lower value
  normalized growth: 0.85 (active)
Locus YJR043C, strain POL32, stronger effect = lower value
  normalized growth: 0.247 (active)
Locus YJR066W, strain TOR1, stronger effect = lower value
  normalized growth: 0.968 (inactive)
Locus YJR075W, strain HOC1, stronger effect = lower value
  normalized growth: 0.131 (active)
